Assay outcomes deposited in PubChem BioAssay by National Center for Advancing Translational Sciences (NCATS).
Tau fluor counter – Counterscreen qHTS for Inhibitors of Tau Fibril Formation, Fluorescence Polarization. 0.93% of 280,000 active. tau K18 P301L Alexa594 fluorescence, heparin fibrillization. Potency, µM (titrated, usually from 57.7 µM). AID 1463, 2008; note: nearly all actives have a fitted effect of over 55% in size
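Human K18 P301L tau (15 uM unlabeled plus 0.24 uM Alexa 594-labeled, final) in 100 mM sodium acetate pH 7 was mixed with compound and 20 uM heparin and incubated 6 hr at 37 C.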
Tau fibril FP – qHTS for Inhibitors of Tau Fibril Formation, Fluorescence Polarization. Microtubule-associated protein tau (Homo sapiens), P10636. K18 P301L tau heparin fibrillization, Alexa594 FP, 6 h. Potency, µM (doses to about 57.7 µM), hits mostly inhibitors. 0.39% of 280,000 active. AID 1468, 2008; note: nearly all actives have a fitted effect of over 55% in size
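Human tau K18 […] P301L fragment, 15 uM unlabeled plus 0.24 uM Alexa 594-labeled tau (final), with compound and 20 uM heparin in 100 mM sodium acetate pH 7; 6 hr at 37 C, then Alexa 594 FP read.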
VDR inhibitor – Inhibitors of the vitamin D receptor (VDR): qHTS; Vitamin D3 receptor (Homo sapiens), P11473; VDR-SRC2-3 peptide fluorescence polarization, 2 h; Potency, µM, most hits filed as inhibitors; 0.93% of 400,000 active
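Measured by FP: displacement of SRC2-3 coactivator peptide from VDR by library compounds, following a two-hour ambient incubation.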
PLK1 PBD inh – qHTS for Inhibitors of PLK1-PDB (polo-like kinase 1 - polo-box domain): Primary Screen. Serine/threonine-protein kinase PLK1 (Homo sapiens), P53350. Plk1 PBD binding of FITC phosphopeptide, fluorescence polarization. Potency, µM, actives largely listed as inhibitors. 2.8% of 360,000 active. AID 720504, 2013; note: series mostly up to about 57 µM; nearly all actives have a fitted effect of over 65% in size
Target sequence (P53350 whole entry, looked up, the tested form may be a part): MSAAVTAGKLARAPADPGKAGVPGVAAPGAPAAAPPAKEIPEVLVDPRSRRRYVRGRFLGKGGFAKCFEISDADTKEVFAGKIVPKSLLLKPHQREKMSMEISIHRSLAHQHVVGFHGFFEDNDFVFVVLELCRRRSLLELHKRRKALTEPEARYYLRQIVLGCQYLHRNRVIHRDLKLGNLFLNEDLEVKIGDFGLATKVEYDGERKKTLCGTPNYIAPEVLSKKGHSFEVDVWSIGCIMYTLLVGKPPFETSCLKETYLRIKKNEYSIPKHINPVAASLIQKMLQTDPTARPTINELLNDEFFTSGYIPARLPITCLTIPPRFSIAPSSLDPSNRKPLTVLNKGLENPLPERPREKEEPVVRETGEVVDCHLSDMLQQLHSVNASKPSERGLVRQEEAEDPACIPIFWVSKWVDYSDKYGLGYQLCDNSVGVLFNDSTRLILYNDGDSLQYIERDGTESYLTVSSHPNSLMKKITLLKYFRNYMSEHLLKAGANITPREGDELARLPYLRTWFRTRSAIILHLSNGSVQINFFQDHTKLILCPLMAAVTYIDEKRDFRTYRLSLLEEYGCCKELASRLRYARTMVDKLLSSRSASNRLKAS
Sfp inh – qHTS Assay for Inhibitors of Bacillus subtilis Sfp phosphopantetheinyl transferase (PPTase); 3.5% of 310,000 active; 4'-phosphopantetheinyl transferase ffp (Bacillus subtilis), Q9F4F7; AID 1490, 2009; Biochemical Sfp PPTase activity, qHTS; Potency, µM, usual class: inhibitors;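 note: the enzyme is Sfp with the accession as filed and its product quenches rhodamine fluorescence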
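Compounds were incubated with enzyme (final 15 nM) for 15 min at room temperature before substrate addition started the reaction. Fluorescence at 525 nm excitation, 598 nm emission was recorded immediately and after 30 minutes.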
Tau ThT inhib – qHTS for Inhibitors of Tau Fibril Formation, Thioflavin T Binding; recombinant tau K18 P301L, heparin-induced fibrillization, ThT fluorescence; Potency, µM (titrated, usually from 57.4 µM), most hits filed as inhibitors; 2.1% of 270,000 active; Microtubule-associated protein tau (Homo sapiens), P10636; note: nearly all actives have a fitted effect of over 55% in size
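Using a mix of unlabeled (15 uM) and Alexa 594-labeled (0.24 uM) tau K18 P301L, heparin-triggered fibrillization over 6 hr at 37 C was scored by ThT fluorescence.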
A number is an active result; – = inactive; ? = inconclusive; · = no result given; ! = repeats disagree; [ ] = another dose, or the depositor's remark. Only some compounds are listed: those with a hit (about 6% of all), similar ones and a draw of the others. Calls come from the whole dose curve; as a rule, active = well fitted curve in the direction sought with a large enough effect; inconclusive = small, poorly fitted or top-dose-only effect, or another doubt; inactive = no such curve, though single readings can be large; an effect the other way counts as inactive or inconclusive.

SMILES	Tau fluor counter	Tau fibril FP	VDR inhibitor	PLK1 PBD inh	Sfp inh	Tau ThT inhib
CC(=O)NCCNc1nc2cc(-c3cnn(CCC(C)C)c3)sc2c(=O)n1C	·	·	·	–	·	·
CC(C)/C=N/Nc1nc2c(c(=O)n(C)c(=O)n2C)n1C	?	?	–	–	–	28µM
Cc1ccc(NC(=O)CCC(=O)NNC(=O)Nc2cccc(Cl)c2)c(C)c1	·	·	–	–	–	·
Cc1noc(C)c1-c1nccc(NC2CC2)n1	·	·	50.1µM	·	–	·
CS(=O)(=O)n1nc(OC(=O)c2cccc3ccccc23)cc1N	–	–	–	–	–	?
c1ccc(-c2n[nH]c(-c3ccccc3)c2-c2nc3ccccc3[nH]2)cc1	–	–	?	27µM	–	–
O=C(N/N=C/c1cc(Cl)ccc1O)c1ccncc1	–	–	?	3.4µM	–	–
S=C(Nc1ccccc1)N1N=C(c2cccs2)CC1c1cccs1 (stereo not given)	–	–	79µM	12µM	–	–
COc1cccc(/C=N/NC(=O)C(=O)N/N=C/c2cccc(OC)c2O)c1O	–	–	–	–	–	?
COc1ccc(-c2nc(SCC(=O)NC3CCCC3)c(-c3ccc(C)cc3)[nH]2)cc1OC	17.8µM[quencher]	?	–	·	·	?
COc1ccccc1CNc1ncnc2c1c(-c1ccccc1)cn2-c1ccc(Br)cc1	–	–	–	·	·	–
N#Cc1c([N+](=O)[O-])cc([N+](=O)[O-])cc1S(=O)(=O)Cc1ccccc1	·	·	39.8µM	1.06µM	·	·
COc1ccc(/C=C/C(=O)NCCc2ccc(S(N)(=O)=O)cc2)cc1	–	?	–	–	–	?
Cc1c(Cl)cccc1NC(=S)NCc1cccn1C	–	–	?	17µM	–	–
CN1CCN(c2ncnc3c2ncn3[C@H]2CN(C)C[C@@H](CO)O2)CC1	·	·	·	–	·	·
COc1ccc(Cn2cc(Cn3c4ccccc4c(=O)n3C(C)C)nn2)cc1	·	·	·	–	·	·
Cn1c(N)c(C(=O)COC(=O)C2(c3ccc(Cl)cc3)CCCC2)c(=O)n(C)c1=O	?	?	–	3µM	–	–
Clc1ccccc1-c1nnc2sc(-c3ccncc3)nn12	–	–	?	27µM	–	–
COc1ccc(NC(=O)CSc2nc(-c3ccco3)nc3cc(=O)[nH]n23)cc1Cl	·	·	–	19µM	–	·
Cc1ccc(NC(=O)Cn2c(=O)n(CC3CCC(C(=O)NC(C)C)CC3)c(=O)c3sccc32)cc1 (stereo not given)	–	–	–	·	·	–
NC(=O)C1(N2CCCCC2)CCN(C(=O)c2ccc(-n3cnnn3)cc2)CC1	–	–	–	26.7µM	–	–
Cc1cccc(N2CCN(C(=O)c3ccc(NC4=NC5CS(=O)(=O)CC5S4)cc3)CC2C)c1 (stereo not given)	·	·	–	23.8µM	–	·
NC1=NCC2c3ccccc3Cc3ccccc3N12 (stereo not given)	·	·	–	·	–	·
NC(=O)c1c(/N=C/c2cccs2)sc2c1CCCC2	–	–	?	?	–	2.24µM
COc1ccccc1OCCn1c(=S)[nH]c2ccccc21	·	·	–	?	–	·
SMILES	Tau fluor counter	Tau fibril FP	VDR inhibitor	PLK1 PBD inh	Sfp inh	Tau ThT inhib
CC(C)(C)c1cc[n+](/C(C(=S)Nc2ccccc2F)=C(/[O-])c2ccc3c(c2)OCCO3)cc1	–	–	–	–	20µM	?
CCCCC(=O)NC(=S)Nc1c(C)cc(Br)cc1C	–	–	–	15µM	35.5µM	–
Oc1ccc(/C=N/N(Cc2ccccc2)c2ccccc2)c(O)c1O	28µM[quencher]	?	–	?	56µM	28µM
O=C(O)/C=C/C(=O)NNC(=O)c1ccccc1Br	–	–	–	–	56.2µM	–
O=C(Nc1sc2c(c1C(=O)NC1CC1)CCCCCC2)c1ccco1	–	–	–	–	39.8µM	?
COCc1cc(CN2CCCC(C(=O)Nc3ccc(-c4ccco4)cc3)C2)ccc1OC (stereo not given)	·	·	–	–	50µM	·
O=C(CNC(=O)Cn1cnc2sc3c(c2c1=O)CCCC3)NCc1ccccn1	–	–	–	–	–	–
Cc1ccc(-c2nc3[nH]c(=O)cc(NC(=O)c4cccs4)n3n2)cc1	–	–	–	–	–	·
Cc1cnc2c(c1SCC(=O)Nc1ccc(F)cc1F)c(=O)n(C)c(=O)n2C	–	–	–	·	·	–
CCOC(=O)N/N=C/c1ccc(N2CCOCC2)s1	–	–	–	–	–	?
S=c1[nH]nc(Nc2cccc3ccccc23)s1	?	–	–	?	40µM	?
Cc1ccc(NC(=O)CCS(=O)(=O)c2ccc(Br)s2)cc1	·	·	–	26.7µM	–	·
COCCNC(=O)C1(C)CCCN(Cc2noc(-c3ccccc3OC)n2)C1 (stereo not given)	·	·	·	–	·	·
CCCCC(=O)NC(c1ccc(N(CC)CC)cc1)c1ccc2cccnc2c1O (stereo not given)	·	·	–	–	–	·
CC1SC(=S)N(c2ccc(N(C)C)cc2)C1=O (stereo not given)	·	·	32µM	?	–	·
O=S(=O)(Nn1cnnc1)c1ccccc1Cl	–	–	–	26.7µM	–	–
COc1cc(OC)c(NC(=O)Cn2cnc3c(nc4n3CCCCC4)c2=O)cc1Cl	–	–	–	·	·	–
CCOc1ccc(OCC)c(NC(=O)c2nnn(CC(=O)Nc3cc(Cl)ccc3OC)c2N)c1	?	–	–	·	·	–
CCN1/C(=C/c2cc[n+](CCCS(=O)(=O)[O-])c3ccccc23)Sc2ccccc21	–	–	–	–	–	?
O=C(Nc1ccc(NC(=O)c2ccccc2Cl)nc1)c1ccncc1	–	–	–	–	–	–
COCOCCn1cc(CN2CCS(=O)(=O)N(Cc3ccc(-c4ccc(OC)cc4)cc3)C(C(C)C)C2=O)nn1 (stereo not given)	·	·	·	–	·	·
CCC(C)NC(=O)c1cc2c(=O)n(CC)c3ccccc3c2s1 (stereo not given)	·	·	–	–	–	·
Cc1nn(CCCC(=O)NCc2ccc(F)cc2)c(=O)c2c1sc1ccccc12	–	–	–	·	·	–
